From PubChem BioAssay AID1502 (Sanford-Burnham Center for Chemical Genomics, 2009)
Some of the results follow. Unmarked numbers belong to inactive results. The source made the active and inactive calls. Rule as the data show it: active = inhibition above about 40%; inactive = the rest.

molecular target: Runt-related transcription factor 1 (Homo sapiens) + Core-binding factor subunit beta (Homo sapiens) (UniProt Q01196+Q13951); experiment: inhibitors of RUNX1 Runt–CBFb binding, biochemical, TR-FRET (AID 1502); settings: TR-FRET RUNX1 Runt domain-CBFb binding; at 20 µM; active compounds read high
Sequence (Q01196 whole entry, looked up, the tested form may be a part): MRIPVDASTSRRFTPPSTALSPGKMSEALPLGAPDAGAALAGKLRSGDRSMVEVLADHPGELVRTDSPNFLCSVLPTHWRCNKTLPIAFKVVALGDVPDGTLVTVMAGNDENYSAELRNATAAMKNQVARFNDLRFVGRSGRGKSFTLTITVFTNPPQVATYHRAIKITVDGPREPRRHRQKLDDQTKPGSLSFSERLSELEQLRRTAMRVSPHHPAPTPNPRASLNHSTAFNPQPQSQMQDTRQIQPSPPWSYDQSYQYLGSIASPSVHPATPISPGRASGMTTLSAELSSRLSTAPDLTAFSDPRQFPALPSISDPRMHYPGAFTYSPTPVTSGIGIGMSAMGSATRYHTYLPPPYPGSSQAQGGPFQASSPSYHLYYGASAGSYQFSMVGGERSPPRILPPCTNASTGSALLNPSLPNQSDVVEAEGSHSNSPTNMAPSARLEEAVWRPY
Sequence (Q13951 whole entry, looked up, the tested form may be a part): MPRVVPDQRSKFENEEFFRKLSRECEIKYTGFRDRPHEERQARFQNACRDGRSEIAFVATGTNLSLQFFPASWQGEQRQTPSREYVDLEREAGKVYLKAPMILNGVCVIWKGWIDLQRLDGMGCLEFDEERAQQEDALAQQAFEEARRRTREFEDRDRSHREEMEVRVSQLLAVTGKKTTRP

| SMILES | inhibition |
| --- | --- |
| CCC(=O)Nc1c(S(=O)(=O)c2ccccc2)c2nc3ccccc3nc2n1Cc1ccccc1 | 62.4% (active) |
| COCC(C)OC(=O)c1c(N)n(CCCN2CCOCC2)c2nc3ccccc3nc12 (configuration not stated) | 53.2% (active) |
| OCCN1CCN(C(=S)c2ccc(-c3ccccc3)cc2)CC1 | 15.5% |
| COc1cccc2sc(Nc3nc(C)c(C(C)=O)s3)nc12 | 0.6% |
| Brc1ccc(CSc2ccc(-c3ccco3)nn2)cc1 | 73.7% (active) |
| COc1c(O)ccc2c1CN1CCc3cc4c(cc3C1C2)OCO4 (configuration not stated) | 20.3% |
| CCCN1C2=C(C(=O)CCC2)C(c2ccc(O)c(Br)c2)C2=C1CCCC2=O | 29.9% |
| CCOC(=O)c1cc2c(=O)n3ccccc3nc2n(CC(C)C)c1=NC(=O)c1c(-c2c(F)cccc2Cl)noc1C | -8.1% |
| CC(C)(C)OC(=O)c1c(N)n(CCCN2CCCC2=O)c2nc3ccccc3nc12 | 34.4% |
| O=c1cc(CN2CCN(S(=O)(=O)/C=C/c3ccccc3)CC2)c2ccc(O)cc2o1 | 34.5% |
| CC(C)Oc1ccc(/C=C(\NC(=O)/C=C/c2ccco2)C(=O)NCCc2nc3ccccc3[nH]2)cc1 | -3.3% |
| O=C1c2ccccc2C(Nc2ccc3c(c2)OCCO3)N1Cc1ccco1 (configuration not stated) | 2% |
| COc1ccc(C2C(C#N)=C(N)Oc3cc(N)ccc32)cc1OC (configuration not stated) | -6.8% |
| Cc1ccc(-c2cn3cc([N+](=O)[O-])ccc3n2)cc1 | -11.5% |
| Cc1cc(C)c2c3c(sc2n1)C(c1ccccc1)C(C#N)=C(N)O3 (configuration not stated) | 1.6% |
| Cc1cccc(-n2c(N)c(C(=O)N3CCN(C)CC3)sc2=S)c1 | 18.2% |
| Cc1cc(F)ccc1S(=O)(=O)Nc1ncnc2scc(-c3ccc(F)cc3)c12 | -13.5% |
| CCN1/C(=C/C(=S)Nc2ccccc2)Sc2ccccc21 | -2.1% |
| N#Cc1c(N)n(CCOC(=O)c2ccc(Cl)cc2)c2nc3ccccc3nc12 | 4% |
| CCN1C(=O)/C(=C2/Sc3ccccc3N2CCCS(=O)(=O)O)SC1=S | 10.7% |
| O=c1[nH]c2ccccc2n2c(-c3ccccc3)nnc12 | 66.7% (active) |
| CC(C)Cn1c(CCC(=O)O)ccc1-c1cccs1 | 17% |
| N#CC1=C(N)Oc2cc(O)ccc2C1C1CCCCC1 (configuration not stated) | -0.9% |
| CCCS(=O)(=O)N1CCCC(C(=O)NCc2ccco2)C1 (configuration not stated) | 2.1% |
| CC(=O)Oc1ccc2c(C)c(CC(C)O)c(=O)oc2c1 (configuration not stated) | 14% |
| CCOc1cccc(/C=N/N2C(=O)CSC2=S)c1O | 77.6% (active) |
| COC(=O)Cn1c2ccc(C)cc2c2nc(C)sc21 | 24.5% |
